Results reported in article PMC4336329 (PLoS ONE, 2015).
In all, about 310,000 compounds went through this assay and about 14,000 (4.5%) showed an effect of 50% or more. Effects have a minus sign here. Many of the other results were omitted from the sample, so strong results are more common in it than they were.

Each compound was assayed against human ether-à-go-go-related gene (hERG) potassium channel (human, UniProt Q12809) (assay: primary screen, population patch clamp on CHO cells stably expressing hERG; higher = less effect of the substance).
human ether-à-go-go-related gene (hERG) potassium channel, sequence (Q12809 whole entry, looked up): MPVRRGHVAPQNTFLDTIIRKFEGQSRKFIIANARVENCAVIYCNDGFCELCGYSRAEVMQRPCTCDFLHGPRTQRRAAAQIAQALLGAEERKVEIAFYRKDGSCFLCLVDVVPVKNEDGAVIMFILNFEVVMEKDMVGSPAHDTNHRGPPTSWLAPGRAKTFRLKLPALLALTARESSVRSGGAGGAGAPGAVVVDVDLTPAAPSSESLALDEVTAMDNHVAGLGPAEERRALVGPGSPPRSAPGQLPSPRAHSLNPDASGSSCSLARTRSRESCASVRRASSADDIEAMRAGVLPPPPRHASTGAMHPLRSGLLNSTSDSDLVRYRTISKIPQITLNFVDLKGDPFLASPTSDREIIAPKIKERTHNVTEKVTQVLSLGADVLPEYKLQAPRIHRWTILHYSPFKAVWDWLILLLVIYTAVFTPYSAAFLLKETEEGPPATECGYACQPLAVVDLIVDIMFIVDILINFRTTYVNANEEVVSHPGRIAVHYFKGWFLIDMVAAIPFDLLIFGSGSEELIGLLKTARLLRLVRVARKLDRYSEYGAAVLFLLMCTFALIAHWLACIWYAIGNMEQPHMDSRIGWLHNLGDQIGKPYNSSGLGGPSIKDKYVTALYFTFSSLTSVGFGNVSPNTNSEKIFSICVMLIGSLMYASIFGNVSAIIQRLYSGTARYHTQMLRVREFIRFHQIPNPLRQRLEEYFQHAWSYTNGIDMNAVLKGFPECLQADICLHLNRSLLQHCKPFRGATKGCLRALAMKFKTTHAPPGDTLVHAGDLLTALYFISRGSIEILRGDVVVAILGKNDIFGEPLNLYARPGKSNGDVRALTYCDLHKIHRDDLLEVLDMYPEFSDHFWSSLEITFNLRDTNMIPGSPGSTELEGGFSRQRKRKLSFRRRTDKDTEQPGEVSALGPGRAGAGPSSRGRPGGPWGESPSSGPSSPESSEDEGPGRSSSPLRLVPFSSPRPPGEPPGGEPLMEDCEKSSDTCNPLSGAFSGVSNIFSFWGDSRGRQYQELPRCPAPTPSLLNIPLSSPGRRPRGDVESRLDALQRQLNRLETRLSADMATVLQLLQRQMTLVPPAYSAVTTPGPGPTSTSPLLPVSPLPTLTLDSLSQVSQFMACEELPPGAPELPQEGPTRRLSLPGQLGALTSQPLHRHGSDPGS
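Note: peak tail current of the secondary pulse compared with the same well before compound.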

SMILES | hERG current change (%, negative = inhibition) at 10uM [%]
Cn1c(N2CCC(C(N)=O)CC2)nc2c1c(=O)n(Cc1cccc(Br)c1)c(=O)n2C | -64.7
CCOC(=O)c1c(NC(=O)CCc2ccc(CC)o2)sc(C)c1C | 1.97
CCOC(=O)C1(CC2CC2)CCN(Cc2ccc(OC)cc2F)CC1 | -73.5
S=c1[nH]nc(-c2ccc(Cl)cc2Cl)n1-c1ccc2c(c1)OCCO2 | 6.46
CCOC(=O)N1CCC(N2CCN(c3ccccc3)CC2)CC1.Cl | -21.4
COC(=O)c1sccc1-c1ccc(C(N)=O)o1 | 7.97
CCO[C@@H]1OC(C(N)=O)=C[C@H](c2cn(C(C)=O)c3ccccc23)[C@H]1CCCO | 6.45
O=C(COC(=O)CC1CC2CCC1C2)Nc1ccc(F)cc1 (centres unmarked) | -22.4
Cc1ccc(CNC(=O)C2CCC(=O)N2Cc2ccccc2Cl)cc1 (centres unmarked) | 2.52
CCc1cc(C(=O)c2ccc(OC)cc2)c(NC(=O)CN2CCCCC2)s1 | 5
CC(C)NC(=O)CN1CCC(c2nc3ccccc3[nH]2)CC1 | -8.64
Br.COc1ccccc1N1CCN(CCCCN2C(=O)c3ccccc3C2=O)CC1 | -53.5
C=CCC(=O)OCCCCCCOc1ccc(C(=O)O)cc1 | -3.87
COc1cc(C(=O)N2CCN(c3ccc([N+](=O)[O-])cc3)CC2)ccc1OCc1c(C)noc1C | -60.2
O=C(Nc1nccs1)c1ccc(Br)cc1 | 12.1
Cc1nn(C)cc1CN1CCCC(C(=O)c2ccc(-c3ccccc3)cc2)C1 (centres unmarked) | -45.4
COC(=O)c1sc2nc3c(c(-c4cccs4)c2c1N)CCCC3 | 9.57
Cc1c(Cl)cccc1NC(=O)CCN1CCCCCC1 | -3.92
CN(Cc1cccs1)c1nc(-c2cccnc2)nc2ccccc12 | -53.5
CSCc1nnc2n1-c1ccc(Cl)cc1C(c1ccccc1)=NC2 | -17
Cn1c(=O)oc2cc(S(=O)(=O)NCCC(=O)Nc3ccc4c(c3)OCCO4)ccc21 | 2.4
CCS(=O)(=O)N1CCC(C(=O)Nc2cccc(F)c2)CC1 | -6.51
CN(C)C(=O)COC(=O)c1ccccc1NC(=O)c1ccco1 | -15.7
